High-throughput results deposited in PubChem by The Scripps Research Institute Molecular Screening Center.
ZTA DNA inh: counter-screen for EBNA-1 inhibitors: inhibitors of Epstein-Barr virus ZTA. inhibition, % at 11 µM. P03206. ZTA-DNA binding, fluorescence polarization. 320,000 tested, 0.15% active; in the data active = inhibition above about 33%
Target sequence (P03206 whole entry, looked up): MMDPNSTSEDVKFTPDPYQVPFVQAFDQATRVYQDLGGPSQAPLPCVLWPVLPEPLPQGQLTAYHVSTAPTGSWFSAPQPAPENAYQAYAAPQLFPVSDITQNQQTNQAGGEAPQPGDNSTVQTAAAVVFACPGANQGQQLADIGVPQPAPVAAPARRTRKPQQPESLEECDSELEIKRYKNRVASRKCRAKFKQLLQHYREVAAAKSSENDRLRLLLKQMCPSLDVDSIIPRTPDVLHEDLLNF
pPAFAH FP inh: inhibitors of human plasma PAF acetylhydrolase (pPAFAH). Q13093. recombinant pPAFAH, FP-rhodamine probe fluorescence polarization. inhibition, % at 3.39 µM. 330,000 tested, 1.5% active. AID 463082;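 active = inhibition above the mean inhibition across the screen plus 3 SD, cut at about 25% in these data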;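 also: inhibitors block binding of the rhodamine activity-based probe so polarization drops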
PAFAH1B2 FP inh: inhibitors of human PAFAH1B2. P68402. recombinant PAFAH1B2, FP-rhodamine activity probe, fluorescence polarization. inhibition, % at 3.39 µM. 340,000 tested, 1.2% active. AID 492953;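 active = inhibition above the mean of all tested compounds plus 3 SD, cut at about 24% in these data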
Target sequence (P68402 whole entry, looked up): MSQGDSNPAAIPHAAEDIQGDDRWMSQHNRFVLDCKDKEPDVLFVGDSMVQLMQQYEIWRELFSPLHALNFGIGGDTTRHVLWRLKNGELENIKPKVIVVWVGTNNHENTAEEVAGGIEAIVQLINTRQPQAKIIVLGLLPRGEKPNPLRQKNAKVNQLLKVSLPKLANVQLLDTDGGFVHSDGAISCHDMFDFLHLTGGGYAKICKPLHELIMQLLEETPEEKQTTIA
PAFAH2 FP inh: inhibitors of human PAFAH2 | inhibition, % at 3.39 µM | 340,000 tested, 0.99% active | AID 492956 | Q99487 | recombinant PAFAH2, FP-rhodamine activity probe, fluorescence polarization;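 active = inhibition above the mean over all tested compounds plus 3 SD, cut at about 30% in these data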;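 also: inhibitors block probe labeling of enzyme so polarization drops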
EBNA-1 inh: blocks EBNA-1 binding to DNA; EBNA-1 DNA binding, fluorescence polarization; inhibition, % at 14.8 µM; 300,000 tested, 0.34% active; in the data active = inhibition above about 28%
PAFAH1B3 FP inh: blocks human PAF acetylhydrolase 1B catalytic subunit 3. Q15102. recombinant PAFAH1B3, FP-rhodamine probe, fluorescence polarization. inhibition, % at 3.39 µM. 340,000 tested, 0.28% active. AID 492972;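 active = inhibition above the screen-wide average of all tested compounds plus 3 SD, cut at about 25% in these data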
Target sequence (Q15102 whole entry, looked up): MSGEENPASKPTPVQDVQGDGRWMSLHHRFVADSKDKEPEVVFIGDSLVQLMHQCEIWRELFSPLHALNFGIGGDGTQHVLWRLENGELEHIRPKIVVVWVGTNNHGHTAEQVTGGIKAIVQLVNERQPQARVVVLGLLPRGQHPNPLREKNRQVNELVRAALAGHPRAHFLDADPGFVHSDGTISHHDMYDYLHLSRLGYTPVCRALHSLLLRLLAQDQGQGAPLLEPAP
PAFAH2 confirm: confirmation of human PAFAH2 inhibitors; shares compounds with PAFAH2 FP inh; recombinant PAFAH2, FP-rhodamine activity probe, fluorescence polarization; inhibition, % at 3.39 µM; 2,300 tested, 65% active; AID 493030;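 active = mean inhibition over three repeats above a set limit taken from the earlier primary screen, cut at about 30% in these data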;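 also: inhibitor blocks binding of rhodamine activity probe so polarization falls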
Large screens that a line does not name were inactive (follow-up assays come after a bar, where shown). A selection: hits, their analogues and other compounds. The true share with any hit is near 2.9%.

CCOc1ccc(C(=O)OCC(=O)Nc2ccc3c(c2)OCCO3)cc1OC	PAFAH2 FP inh 74 (no result: EBNA-1 inh) | PAFAH2 confirm 83
CCc1sc(C(=O)Nc2ccc3c(c2)OCCO3)cc1Br	none
COc1ccc(-n2cc(-c3ccccc3)c3c(=O)[nH]cnc32)cc1	none
CCSC1=N/C(=C\c2ccc(C(=O)O)cc2)C(=O)S1	PAFAH2 FP inh 31 | PAFAH2 confirm inactive
Cc1ccc(S(=O)(=O)N(C)C)cc1NC(=O)COC(=O)c1ccc2c(c1)OCCO2	PAFAH2 FP inh 64 | PAFAH2 confirm 64
COc1ccc(C(=O)NCCN2CCCC2)cc1[N+](=O)[O-]	none
CCC1(C)Cc2ccccc2C(=S)N1 (centres undefined)	none
Cc1cc(SCC(=O)N/N=C/c2ccc(O)cc2O)nc2ccccc12	none
O=c1oc(/C=C/c2ccccc2)nc2sc3c(c12)CCC3	PAFAH2 FP inh 66 | PAFAH2 confirm 60
Cc1ccc(S(=O)(=O)N2CCOCC2)cc1NC(=O)COC(=O)c1ccc2c(c1)OCCO2	PAFAH2 FP inh 69.9 | PAFAH2 confirm 59.0
O=C(COC(=O)/C=C/c1ccccc1)NCc1cccs1	PAFAH2 FP inh 60.6 (no result: EBNA-1 inh) | PAFAH2 confirm 47.5
COc1ccc(N=C2NC(=O)/C(=C\C=C\c3ccccc3)S2)cc1	none
C=CCNC(=S)N(CC=C)C1CCS(=O)(=O)C1 (centres undefined)	none
Cc1ccc(C(=O)OCC(=O)c2ccccc2)cc1	PAFAH2 FP inh 37.5 | PAFAH2 confirm inactive
Cc1cccc(C(=O)OCC(=O)Nc2ccc3c(c2)OCCO3)c1	PAFAH2 FP inh 61 (no result: EBNA-1 inh) | PAFAH2 confirm 58
CCOc1ccccc1C(=O)OCC(=O)Nc1cc(S(=O)(=O)N2CCOCC2)ccc1C	PAFAH2 FP inh 31.7 (no result: EBNA-1 inh) | PAFAH2 confirm inactive
Cc1ccccc1NC(=O)C1Cc2ccccc2C(=O)O1 (centres undefined)	PAFAH2 FP inh 36 | PAFAH2 confirm 30
Cc1nnc(SCC2=C(C(=O)O)N3C(=O)C(NC(=O)Cc4ccccc4)C3SC2)s1 (centres undefined)	PAFAH2 FP inh 79.4 (no result: EBNA-1 inh) | PAFAH2 confirm 65.4
CC(NC(=O)COC(=O)C1CC1C)c1cccc(Cl)c1 (centres undefined)	PAFAH2 FP inh 36 (no result: ZTA DNA inh, EBNA-1 inh) | PAFAH2 confirm inactive
O=C(COC(=O)/C=C/c1ccc(F)cc1)NCc1cccs1	PAFAH2 FP inh 61.7 (no result: EBNA-1 inh) | PAFAH2 confirm 46.6
CCS(=O)(=O)N1Cc2ccccc2CC1C(=O)Nc1nnc(SCc2c(Cl)cccc2Cl)s1 (centres undefined)	PAFAH2 FP inh 51.6 | PAFAH2 confirm 35.3
Nc1[nH]n2c(=O)cc(-c3ccccc3)nc2c1N=Nc1ccccc1	PAFAH2 FP inh 31.5 | PAFAH2 confirm inactive
O=C(NN1C(=O)C2C(c3ccccc3)C=CC(c3ccccc3)C2C1=O)c1cccc(Br)c1 (centres undefined)	none
COc1cccc(NC(=O)NC2CCN(Cc3nnnn3Cc3ccc4c(c3)OCO4)CC2)c1	none
O=C(c1ccccc1)c1n[nH]c(-c2ccccc2)cc1=O	none
Cc1ccc(N2C(=O)/C(=C/c3ccco3)SC2=S)cc1	none
Cc1noc(C)c1C(=O)OCC(=O)NCc1ccccc1	none (no result: ZTA DNA inh, pPAFAH FP inh, EBNA-1 inh)
c1nc(SSc2ncnc3nc[nH]c23)c2[nH]cnc2n1	none (no result: ZTA DNA inh, pPAFAH FP inh, EBNA-1 inh)
CC1CCCC(NC(=O)COC(=O)c2ccc3ncsc3c2)C1C (centres undefined)	PAFAH2 FP inh 85.3 (no result: EBNA-1 inh) | PAFAH2 confirm 76.3
Cc1ccsc1C(=O)OCC(=O)NCCCc1ccccc1	PAFAH2 FP inh 30 | PAFAH2 confirm inactive
O=C(COC(=O)c1cccs1)Nc1cccc(S(=O)(=O)NC2=NCCCCC2)c1	PAFAH2 FP inh 48.4 | PAFAH2 confirm 36.2
O=C(c1cc(-c2ccc(Cl)cc2Cl)on1)N1CCOCC1	PAFAH2 FP inh 37 | PAFAH2 confirm inactive
COc1ccc(Nc2nc(N)nc(CSC(=S)N3CCOCC3)n2)cc1	none
CC12CCC3C(=CCc4cc(O)ccc43)C1CC(=NO)C2O (centres undefined)	none (no result: ZTA DNA inh, pPAFAH FP inh, EBNA-1 inh)
O=C1CC(=O)Nc2cc(S(=O)(=O)N3CCOc4ccc(Cl)cc43)ccc2N1	PAFAH2 FP inh 45 | PAFAH2 confirm 40
O=C(COC(=O)c1ccc(OC(F)F)cc1)NCc1cccs1	PAFAH2 FP inh 55.7 (no result: ZTA DNA inh, EBNA-1 inh) | PAFAH2 confirm inactive
CCOc1ccc(C(=O)NCC(=O)OCC(=O)NC2CCCC2)cc1	PAFAH2 FP inh 36.3 | PAFAH2 confirm inactive
CCN1CCN(Cc2c(O)ccc3c2O/C(=C\c2ccc(C)cc2)C3=O)CC1	PAFAH2 FP inh 33 | PAFAH2 confirm inactive
COc1ccc(CN2C(=O)CNC2=S)cc1	none
CCCCc1nc2sc3c(=O)n(N)cnc3c2c2c1CCC2	none
COc1ccc(C(=O)OCC(=O)c2ccc(F)cc2)cc1OC	PAFAH2 FP inh 60.3 (no result: ZTA DNA inh, EBNA-1 inh) | PAFAH2 confirm 57.4
CCc1ccc(C(=O)NNC(=O)c2cccc(N3C(=O)CCC3=O)c2)cc1	none
Cc1ccc(C)c(NC(=O)CN(C)C(C)C(=O)N2CC(C)CC(C)C2)c1 (centres undefined)	none (no result: ZTA DNA inh, pPAFAH FP inh, EBNA-1 inh)
O=C(CSc1nnc(SCc2ccc(Cl)cc2)s1)N/N=C/c1ccc(Cl)cc1Cl	none
Cc1ccc(C(=O)OCC(=O)NCC(F)(F)F)cc1C	PAFAH2 FP inh 53 | PAFAH2 confirm 50
CCOC(=O)/C(C#N)=C\c1cc(C)n(-c2ccccc2)c1C	none
CC1(C(=O)NC(=S)NNC(=O)c2ccncc2)CCCCC1	none
Cc1ccc(C(=O)OCC(=O)NCc2cccs2)s1	PAFAH2 FP inh 65.1 (no result: ZTA DNA inh, pPAFAH FP inh, EBNA-1 inh) | PAFAH2 confirm 56.7
CCc1ccc(Nc2c([N+](=O)[O-])c(=O)oc3ccccc23)cc1	none
O=C(COC(=O)c1cccc(F)c1)Nc1ccc2c(c1)OCCO2	PAFAH2 FP inh 31 (no result: EBNA-1 inh) | PAFAH2 confirm inactive
COC(=O)c1ccc(/C=C2\N=C(SC)SC2=O)cc1	none
CCN(CC)c1ccc(C(=O)OCC(=O)N(C)Cc2ccccc2)cc1	PAFAH2 FP inh 48 | PAFAH2 confirm 36
Cc1ccnn1-c1ccc(C(=O)OCC(=O)Nc2ccc(F)cc2)cc1	PAFAH2 FP inh 55.4 (no result: ZTA DNA inh, pPAFAH FP inh, EBNA-1 inh) | PAFAH2 confirm 60.1
CCCNCc1cc(OC)c(OCCC)cc1Cl	none
Oc1ccc(Br)cc1C=Nc1ccc(Cl)cc1	none
CC(C)CSC1=NSC2=NC(=O)/C(=C\c3coc4ccccc4c3=O)C(=N)N12	PAFAH2 FP inh 36.1 | PAFAH2 confirm inactive
